The full data set covers some 7,900 targets. This sample favours those with a hit. About 0.6% of all pairs of compound and target were hits. Values without a mark were called inactive.
What was measured:
Experiment in all cases: log2 fold change, soluble protein after heating vs DMSO (PISA); higher = thermal stabilisation; K562 cells, 10 uM, 30 min; active = over 0.2 and 3.5 SD of the protein, either way, in both replicates (recomputed)
[1] = compound: C1COCCN1CCN2C3=CC=CC=C3N=C2NC(=O)C4=CC(=CC=C4)[N+](=O)[O-] [IRAK-1-4 Inhibitor I]
Summary of the method: (§1)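 K562 cells (2×10^6 cells/mL) were treated with 10 μM compound for 30 min, and aliquots were heated for 3 min over 48°C-58°C. Pooled aliquots were extracted in PBS with 0.5% NP-40 at 4°C, and the supernatant after 21,000xg for 90 min was measured by TMTpro 16plex LC-MS/MS with channel sums equalised. Reported thermal stability, relative to control samples and from duplicates, is a log2 fold change.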

[2] = compound: C=CC(=O)N1CCC[C@@H](n2nc(-c3ccc(Oc4ccccc4)cc3)c3c(N)ncnc32)C1 [ibrutinib]
Summary of the method: as §1

[3] = compound: CC(=O)c1cnc2ccc(-c3cc(Cl)c(O)c(Cl)c3)nc2c1N[C@H]1CC[C@H](CN(C)C)CC1
Summary of the method: as §1

[4] = compound: CC(C)(C)Cn1c(N)nc2ccc(-c3[nH]c(C(C)(C)C)nc3-c3ccc(F)cc3)nc21 [ralimetinib]
Summary of the method: as §1

[5] = compound: CC(C)(O)CC(=O)NCCn1ccc2ncnc(Nc3ccc(Oc4cccc(C(F)(F)F)c4)c(Cl)c3)c21
Summary of the method: as §1

[6] = compound: CC(C)C1=C2N=C(C=C(N2N=C1)NCC3=CC=CC=C3)NCCCCCCN
Summary of the method: as §1

[7] = compound: CC(C)C[C@@H](C=O)NC(=O)[C@H](CC(C)C)NC(=O)[C@H](CC(C)C)NC(=O)OCc1ccccc1
Summary of the method: as §1

[8] = compound: CC(C)N(C[C@H]1O[C@@H](n2cnc3c(N)ncnc32)[C@H](O)[C@@H]1O)[C@H]1C[C@@H](CCc2nc3cc(C(C)(C)C)ccc3[nH]2)C1 [pinometostat]
Summary of the method: as §1

[9] = compound: CC1=C(C(CC(=O)N1)C2=CC=C(C=C2)C(F)(F)F)C(=O)NC3=C(C=C4C(=C3)C=NN4)F
Summary of the method: as §1

[10] = compound: CC1=C(C2=C(C=C1)C(=O)C3=CC=CC=C3N2CCCN)C
Summary of the method: as §1

UniProt Q9BZI7, sequence (Q9BZI7 whole entry, looked up): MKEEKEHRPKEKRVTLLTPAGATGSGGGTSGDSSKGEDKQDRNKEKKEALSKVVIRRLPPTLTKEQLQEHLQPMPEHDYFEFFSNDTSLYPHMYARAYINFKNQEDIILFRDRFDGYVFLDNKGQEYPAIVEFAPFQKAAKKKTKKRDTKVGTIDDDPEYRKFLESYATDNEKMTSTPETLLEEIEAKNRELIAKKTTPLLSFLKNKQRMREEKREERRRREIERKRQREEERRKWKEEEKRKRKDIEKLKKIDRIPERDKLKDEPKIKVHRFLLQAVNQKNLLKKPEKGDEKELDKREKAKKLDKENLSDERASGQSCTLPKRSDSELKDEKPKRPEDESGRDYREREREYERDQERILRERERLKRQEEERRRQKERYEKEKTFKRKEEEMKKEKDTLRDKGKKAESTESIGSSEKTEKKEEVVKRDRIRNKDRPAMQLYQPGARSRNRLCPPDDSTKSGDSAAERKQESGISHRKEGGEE
UniProt Q8N3P4, sequence (Q8N3P4 whole entry, looked up): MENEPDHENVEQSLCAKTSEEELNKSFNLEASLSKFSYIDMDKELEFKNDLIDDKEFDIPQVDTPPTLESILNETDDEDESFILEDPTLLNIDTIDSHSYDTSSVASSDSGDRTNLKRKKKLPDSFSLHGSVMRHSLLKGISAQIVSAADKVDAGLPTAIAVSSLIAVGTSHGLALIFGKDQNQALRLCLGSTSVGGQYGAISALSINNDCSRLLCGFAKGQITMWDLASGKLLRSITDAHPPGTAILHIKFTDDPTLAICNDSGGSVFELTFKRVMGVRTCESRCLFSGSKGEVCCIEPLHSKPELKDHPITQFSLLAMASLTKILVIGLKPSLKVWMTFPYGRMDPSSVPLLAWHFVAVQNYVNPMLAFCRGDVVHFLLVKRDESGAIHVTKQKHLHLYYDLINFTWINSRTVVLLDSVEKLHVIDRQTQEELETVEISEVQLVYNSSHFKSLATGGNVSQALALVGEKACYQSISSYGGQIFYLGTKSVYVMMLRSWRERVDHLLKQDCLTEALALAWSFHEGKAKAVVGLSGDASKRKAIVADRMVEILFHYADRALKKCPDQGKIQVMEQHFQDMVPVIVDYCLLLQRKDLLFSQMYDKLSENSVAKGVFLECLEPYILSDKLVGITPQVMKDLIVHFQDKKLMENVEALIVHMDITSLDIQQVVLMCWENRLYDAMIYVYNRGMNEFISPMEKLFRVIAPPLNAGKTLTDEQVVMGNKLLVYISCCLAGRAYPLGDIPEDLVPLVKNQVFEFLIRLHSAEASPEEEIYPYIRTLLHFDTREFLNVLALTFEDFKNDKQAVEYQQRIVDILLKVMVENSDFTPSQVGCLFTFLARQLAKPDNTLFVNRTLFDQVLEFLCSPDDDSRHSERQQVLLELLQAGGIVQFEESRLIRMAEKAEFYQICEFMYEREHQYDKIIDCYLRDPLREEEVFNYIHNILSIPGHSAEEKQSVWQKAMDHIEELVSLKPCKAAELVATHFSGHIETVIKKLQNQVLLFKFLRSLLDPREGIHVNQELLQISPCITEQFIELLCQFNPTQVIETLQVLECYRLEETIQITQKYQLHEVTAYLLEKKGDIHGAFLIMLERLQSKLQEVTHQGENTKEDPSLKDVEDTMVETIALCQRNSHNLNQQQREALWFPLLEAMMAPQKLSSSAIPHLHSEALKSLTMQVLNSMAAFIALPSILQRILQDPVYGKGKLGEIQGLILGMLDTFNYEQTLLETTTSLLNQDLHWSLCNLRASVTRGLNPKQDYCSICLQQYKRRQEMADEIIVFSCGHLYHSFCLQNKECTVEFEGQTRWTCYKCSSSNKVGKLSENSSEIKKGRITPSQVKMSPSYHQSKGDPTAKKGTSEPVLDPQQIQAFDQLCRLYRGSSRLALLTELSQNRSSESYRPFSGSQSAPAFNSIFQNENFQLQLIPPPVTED
UniProt O75554, sequence (O75554 whole entry, looked up): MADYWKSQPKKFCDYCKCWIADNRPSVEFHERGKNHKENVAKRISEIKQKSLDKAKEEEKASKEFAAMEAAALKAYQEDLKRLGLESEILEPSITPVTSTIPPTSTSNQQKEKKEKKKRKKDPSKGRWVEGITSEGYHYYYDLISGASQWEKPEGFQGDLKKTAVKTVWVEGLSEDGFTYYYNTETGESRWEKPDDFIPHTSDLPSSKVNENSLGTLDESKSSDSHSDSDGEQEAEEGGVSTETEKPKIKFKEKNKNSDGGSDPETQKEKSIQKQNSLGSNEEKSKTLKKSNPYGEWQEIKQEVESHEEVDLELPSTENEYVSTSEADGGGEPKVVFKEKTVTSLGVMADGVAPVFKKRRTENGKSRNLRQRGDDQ
UniProt P13010, sequence (P13010 whole entry, looked up): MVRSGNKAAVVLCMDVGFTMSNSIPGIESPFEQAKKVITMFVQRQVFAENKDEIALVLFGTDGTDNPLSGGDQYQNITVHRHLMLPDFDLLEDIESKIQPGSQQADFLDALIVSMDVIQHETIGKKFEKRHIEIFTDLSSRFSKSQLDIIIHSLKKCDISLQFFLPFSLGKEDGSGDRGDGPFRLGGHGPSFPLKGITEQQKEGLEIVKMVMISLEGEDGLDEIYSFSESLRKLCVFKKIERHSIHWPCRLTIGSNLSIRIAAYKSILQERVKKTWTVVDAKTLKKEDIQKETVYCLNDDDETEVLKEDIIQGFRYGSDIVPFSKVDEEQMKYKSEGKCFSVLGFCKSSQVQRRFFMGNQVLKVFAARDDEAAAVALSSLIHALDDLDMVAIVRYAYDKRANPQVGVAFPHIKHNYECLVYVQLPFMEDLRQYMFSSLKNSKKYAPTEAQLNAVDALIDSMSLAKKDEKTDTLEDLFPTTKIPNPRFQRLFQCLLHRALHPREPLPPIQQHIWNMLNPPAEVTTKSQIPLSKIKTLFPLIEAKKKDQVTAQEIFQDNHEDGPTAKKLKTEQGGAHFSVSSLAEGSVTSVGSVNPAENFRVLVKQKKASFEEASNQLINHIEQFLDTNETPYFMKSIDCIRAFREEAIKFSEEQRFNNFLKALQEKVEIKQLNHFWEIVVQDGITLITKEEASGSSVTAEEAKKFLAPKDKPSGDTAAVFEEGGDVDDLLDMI
UniProt Q14157, sequence (Q14157 whole entry, looked up): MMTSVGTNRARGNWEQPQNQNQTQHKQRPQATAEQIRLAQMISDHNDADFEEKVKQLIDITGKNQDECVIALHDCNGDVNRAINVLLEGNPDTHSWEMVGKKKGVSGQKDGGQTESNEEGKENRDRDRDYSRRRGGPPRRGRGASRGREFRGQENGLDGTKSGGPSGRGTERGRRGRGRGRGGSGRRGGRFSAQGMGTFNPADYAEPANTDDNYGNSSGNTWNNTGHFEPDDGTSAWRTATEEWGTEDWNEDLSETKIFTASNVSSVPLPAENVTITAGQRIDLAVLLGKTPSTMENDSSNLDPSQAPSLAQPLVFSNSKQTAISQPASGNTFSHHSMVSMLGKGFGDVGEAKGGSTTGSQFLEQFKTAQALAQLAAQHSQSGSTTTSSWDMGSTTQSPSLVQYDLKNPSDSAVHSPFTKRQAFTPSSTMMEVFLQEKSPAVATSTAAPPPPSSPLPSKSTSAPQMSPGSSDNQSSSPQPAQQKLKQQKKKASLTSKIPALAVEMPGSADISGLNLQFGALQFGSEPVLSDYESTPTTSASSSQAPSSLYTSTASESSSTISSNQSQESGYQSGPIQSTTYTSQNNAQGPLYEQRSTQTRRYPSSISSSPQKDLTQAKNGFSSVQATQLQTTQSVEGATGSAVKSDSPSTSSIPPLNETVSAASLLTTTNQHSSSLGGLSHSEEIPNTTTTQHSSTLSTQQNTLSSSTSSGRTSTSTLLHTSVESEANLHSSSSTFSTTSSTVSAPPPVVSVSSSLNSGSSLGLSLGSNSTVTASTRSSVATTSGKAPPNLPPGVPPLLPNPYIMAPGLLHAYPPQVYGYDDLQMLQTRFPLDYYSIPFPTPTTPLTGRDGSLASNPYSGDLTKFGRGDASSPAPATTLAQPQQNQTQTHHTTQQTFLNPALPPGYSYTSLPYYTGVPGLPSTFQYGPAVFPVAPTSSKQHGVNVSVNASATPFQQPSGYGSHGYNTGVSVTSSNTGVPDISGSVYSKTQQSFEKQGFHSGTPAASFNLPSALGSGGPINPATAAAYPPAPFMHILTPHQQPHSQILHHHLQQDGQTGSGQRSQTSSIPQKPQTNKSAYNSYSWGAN
UniProt Q9BXJ8, sequence (Q9BXJ8 whole entry, looked up): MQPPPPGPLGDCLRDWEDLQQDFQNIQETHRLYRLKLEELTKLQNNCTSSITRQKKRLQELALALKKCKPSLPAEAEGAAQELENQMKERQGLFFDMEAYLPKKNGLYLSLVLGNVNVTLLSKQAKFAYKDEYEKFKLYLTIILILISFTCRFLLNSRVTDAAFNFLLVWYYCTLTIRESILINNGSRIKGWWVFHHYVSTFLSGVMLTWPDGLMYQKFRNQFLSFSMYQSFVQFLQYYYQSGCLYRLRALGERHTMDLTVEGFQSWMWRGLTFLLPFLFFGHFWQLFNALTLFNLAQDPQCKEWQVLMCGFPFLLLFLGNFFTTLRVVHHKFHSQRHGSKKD
UniProt O95379, sequence (O95379 whole entry, looked up): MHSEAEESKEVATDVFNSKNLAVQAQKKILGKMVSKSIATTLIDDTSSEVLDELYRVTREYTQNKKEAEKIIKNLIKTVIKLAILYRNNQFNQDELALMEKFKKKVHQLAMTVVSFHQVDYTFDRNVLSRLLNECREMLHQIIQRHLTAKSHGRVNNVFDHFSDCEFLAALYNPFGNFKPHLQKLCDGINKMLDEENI

Row | Target | log2 fold change [1] | log2 fold change [2] | log2 fold change [3] | log2 fold change [4] | log2 fold change [5] | log2 fold change [6] | log2 fold change [7] | log2 fold change [8] | log2 fold change [9] | log2 fold change [10]
1 | TOP2A isoform 4 (UniProt P11388) | -0.145 | 0.116 | 0.154 | 0.324 | 0 | -0.125 | 0.261 | 0.533 | 0.041 | -0.968 (active)
2 | XRCC5 (UniProt P13010) | -0.264 | -0.104 | -0.214 | 0.083 | -0.175 | -0.505 (active) | 0.126 | -0.01 | 0 | -0.065
3 | WDHD1 (UniProt O75717) | -0.055 | 0.006 | -0.087 | -0.038 | -0.065 | -0.125 | 0 | -0.03 | -0.02 | -0.063
4 | TNPO3 (UniProt Q9Y5L0) | -0.006 | -0.02 | -0.014 | 0.024 | -0.156 | -0.154 | -0.08 | 0.006 | 0.036 | -0.02
5 | WASHC2A (UniProt Q641Q2) | -0.002 | -0.013 | 0.054 | 0.013 | 0.047 | -0.266 (active) | 0.025 | 0.033 | -0.004 | -0.044
6 | UBAP2L isoform 1 (UniProt Q14157) | 0.076 | -0.006 | 0.007 | -0.025 | 0.016 | 0.103 | 0.029 | -0.031 | 0.073 | 0.055
7 | USP24 (UniProt Q9UPU5) | 0.052 | 0.086 | 0.156 | -0.077 | -0.093 | 0.004 | -0.043 | -0.026 | -0.08 | 0.017
8 | XRCC6 (UniProt P12956) | -0.046 | -0.057 | -0.12 | -0.004 | -0.124 | -0.195 | 0.074 | -0.01 | -0.001 | -0.008
9 | UBAP2L isoform 5 (UniProt Q14157) | 0.053 | 0.04 | 0.017 | -0.007 | 0.003 | 0.053 | -0.012 | -0.032 | 0.009 | 0.068
10 | VPS8 (UniProt Q8N3P4) | -0.085 | -0.117 | -0.004 | 0.088 | -0.079 | -0.254 | 0.052 | 0.039 | 0.026 | 0.015
11 | TNFAIP8 isoform 4 (UniProt O95379) | -0.018 | -0.036 | -0.036 | 0 | -0.037 | -0.075 | -0.047 | -0.065 | -0.001 | -0.037
12 | UPF3B (UniProt Q9BZI7) | -0.099 | 0.158 | 0.265 | 0.27 | 0.057 | -0.02 | 0.19 | 0.394 | -0.002 | -0.183
13 | TRAPPC13 isoform 5 (UniProt A5PLN9) | -0.06 | -0.047 | -0.121 | -0.048 | -0.093 | -0.014 | 0.026 | 0.033 | -0.06 | -0.047
14 | TMEM120A (UniProt Q9BXJ8) | -0.066 | -0.183 | -0.068 | -0.003 | -0.429 | -0.006 | -0.078 | 0.093 | -0.065 | 0.051
15 | WBP4 (UniProt O75554) | 0.082 | -0.001 | 0.033 | -0.057 | -0.001 | 0.098 | 0.041 | -0.06 | -0.003 | 0.02

Source: the supplement of paper PMC10849652
